The source of these data is PubChem BioAssay (Tox21).

Where “and” joins values, the source holds several entries; their conditions need not be identical. Equal entries are not always repeated. Results filed as inconclusive are left out. Calls of active or inactive are those of the source. Unless noted, calls follow the shape of the full dose curve.

Test [1] is described as follows: Nuclear factor erythroid 2-related factor 2/antioxidant responsive element (Nrf2/ARE) small molecule agonists: qHTS cell viability counter screen in human keratinocytes (AID 1919968; active = well fitted curve in the direction sought with a large enough effect in the repeat runs; an effect the other way counts as inactive or inconclusive; also: nearly all actives have a fitted effect of over 55% in size). In short, it runs like this: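 In human HaCaT keratinocytes stably expressing an ARE-driven luciferase, compound exposure lasted 23 h at 37 C under 5% CO2. Viable cells are quantified with a protease-based fluorogenic reagent (CellTiter-Fluor) read 1 h after addition.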

Test [2] is described as follows: Nuclear factor erythroid 2-related factor 2/antioxidant responsive element (Nrf2/ARE) small molecule agonists: luciferase reporter gene qHTS assay in human keratinocytes (AID 1919969). Also: nearly all actives have a fitted effect of over 35% in size. A general note: In a reporter assay the amount or activity of a reporter protein is the signal.
Test [3] addresses Gonadotropin-releasing hormone receptor (Homo sapiens) (UniProt P30968). Briefly: Human gonadotropin-releasing hormone receptor (GnRHR) small molecule agonists, calcium flux assay in GnRHR-HEK293 cells (AID 1920063). Also: nearly all actives have a fitted effect of over 35% in size. In short, it runs like this: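 Intracellular calcium rise is the read-out: engineered human GnRHR HEK293 cells, dye-loaded, are exposed to DMSO-dissolved compounds and fluorescence at Ex/Em 480/540 is tracked for 3 min.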

Test [4] deals with KiSS-1 receptor (Homo sapiens) (UniProt Q969F8). Briefly: Human kisspeptin (KISS1R) small molecule agonists, calcium flux assay in KISS1R-HEK293 cells (AID 1920064; active = well fitted curve in the direction sought with a large enough effect in the repeat runs; an effect the other way counts as inactive or inconclusive). Put shortly: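 Concentration-response testing used 15 concentrations in triplicate on human KISS1R-expressing HEK293 cells. Calcium-dependent fluorescence (Ex/Em 480/540) was followed kinetically for 3 min after compound transfer.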

Test [5] can be described thus: G protein-coupled receptor (GPCR) small molecule agonists, calcium flux assay: HEK293 wild type cell line counter screen (AID 1920065). Put shortly:
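Fluorescence intensity signals activation. After overnight (18 h) culture and a 1 h calcium dye load at 37 C, compounds are added by pin tool and the plate read at 480/540 nm for 3 min in 1 s steps.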
For orientation: Calcium flux is commonly read through the fluorescence of an indicator in the cells.

Test [6] in a line: p53 small molecule agonists, cell-based qHTS assay with rat liver microsomes (AID 1963578). In short, it runs like this: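 Metabolic activation by rat liver microsomes and NADPH, each 0.5 mg/mL final, added right after compounds to p53RE-bla reporter cells (4,000/well, plated 5 h earlier). 16 h at 37 C, then LiveBLAzer substrate for 2 h at room temperature in the dark; fluorescence read-out.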
Background: In qHTS, concentration-response curves come from the screen itself.

Test [7] is described as follows: p53 small molecule agonists, cell-based qHTS assay with human liver microsomes: qHTS cell viability counter screen (AID 1963579). Also: nearly all actives have a fitted effect of over 45% in size. Put shortly:
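Metabolic activation used human liver microsomes and NADPH, both 0.5 mg/mL final, over 16 hours at 37 C on p53RE-bla cells (4,000/well). Cytotoxicity measured by CellTiter-Glo luminescence, 30 min at room temperature.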

Test [8] in a line: p53 small molecule agonists, cell-based qHTS assay with rat liver microsomes: qHTS cell viability counter screen (AID 1963580). Also: nearly all actives have a fitted effect of over 45% in size. Put shortly: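 After the beta-lactamase ratio was read, CellTiter-Glo was added to the same wells and luminescence measured at 30 min; cells had been treated 16 h at 37 C with compounds, rat liver microsomes and NADPH (0.5 mg/mL final each).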
A short description of test [9]: p53 small molecule agonists, cell-based qHTS assay (AID 1963582; active = well fitted activation curve with a large enough effect in the signal ratio in the repeat runs, not every such curve was filed as active; the % refers to the signal ratio; also: potency is read from the fitted curve at half-maximal effect). In short, it runs like this:
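After plating, p53RE-bla cells sat 5 h in the incubator; compounds or DMSO vehicle were pinned in; a 16 h incubation at 37 C followed; FRET substrate was added and, 2 h later at RT, fluorescence was measured.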

Test [10] addresses 5-hydroxytryptamine receptor 2A (Homo sapiens) (UniProt P28223). Briefly: 5-hydroxytryptamine receptor 2A (HTR2A) small molecule antagonists, cell-based qHTS assay (AID 1963586). Also: nearly all actives have a fitted effect of over 45% in size. In short, it runs like this:
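CHO cells stably expressing human HTR2A were plated for 18 h at 37 C, then loaded with calcium dye for 1 h. Compounds were preincubated 5 min at room temperature before DOI (4 nM solution) was added. Kinetic fluorescence was read for 3 min.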

Test [11] shares this target. Briefly: 5-hydroxytryptamine receptor 2A (HTR2A) small molecule agonists, cell-based qHTS assay (AID 1963587). Also: nearly all actives have a fitted effect of over 30% in size. Put shortly: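 CHO cells stably expressing human HTR2A, plated 18 h, loaded with calcium dye 1 h at 37 C. Agonist mode: compounds added and intracellular calcium fluorescence recorded kinetically for 2 min at 1 sec intervals.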
The target of test [12] is Muscarinic acetylcholine receptor M1 (Homo sapiens) (UniProt P11229). The test can be described thus: Cholinergic receptor muscarinic 1 (CHRM1) small molecule antagonists, cell-based qHTS assay (AID 1963588). Also: nearly all actives have a fitted effect of over 40% in size. In short, it runs like this:
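Compounds were tested at 15 concentrations in three independent runs. Dye-loaded CHRM1-CHO cells were exposed 5 min at room temperature before stimulation by acetylcholine added at 50nM. Intracellular calcium was read kinetically on FDSS for 3 min.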

Test [13] has the same target. Briefly: Cholinergic receptor muscarinic 1 (CHRM1) small molecule agonists, cell-based qHTS assay (AID 1963589). Also: nearly all actives have a fitted effect of over 35% in size. In short, it runs like this: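 Fluorescent calcium dye reports M1 activation in stably transfected CHO cells. Compounds, 15 concentrations, added after 1 h dye loading at 37 C; kinetic reading at 1 sec intervals.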
The nature of test [14]: cAMP Responsive Elements (CRE) small molecule agonists, cell-based qHTS assay (AID 1963590). In short, it runs like this:
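Compound exposure lasted 3 h at 37 C/5% CO2 in CRE-bla HEK 293T cells grown in assay medium with 10% dialyzed FBS and 25 mM HEPES. Reporter signal came from LiveBLAzer B/G FRET substrate, 2 h, room temperature.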

The nature of test [15]: cAMP Responsive Elements (CRE) small molecule antagonists, cell-based qHTS assay (AID 1963591; active = well fitted inhibition curve with a large enough effect in the signal ratio in the repeat runs, not every such curve was filed as active; the % refers to the signal ratio). Put shortly:
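Stimulation used NKH477 at a final 0.25 uM for 3 h in compound-treated CRE-bla HEK293T cells, seeded 18 h beforehand. Reporter activity was measured with LiveBLAzer B/G FRET substrate after 2 h at room temperature.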

For test [16], the target named is Beta-2 adrenergic receptor (Homo sapiens) (UniProt P07550). Briefly: Adrenergic beta2 receptor (ADRB2) small molecule antagonists, cell-based qHTS assay (AID 1963592). Also: series mostly up to about 92 µM; nearly all actives have a fitted effect of over 50% in size. In short, it runs like this: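 Assay format: CHO-ADRB2 cells, 18-20hr seeding at 37C/5% CO2, then compound plus 1nM isoproterenol agonist mix for 0.5hr RT. Homogeneous time-resolved fluorescence cAMP detection after 1hr, expressed as 665/615 nm ratio.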

In test [17] the target is D(2) dopamine receptor (Homo sapiens) (UniProt P14416). The test can be described thus: Dopamine D2 receptor (DRD2) small molecule agonists, cell-based qHTS assay (AID 1963594). Also: nearly all actives have a fitted effect of over 35% in size. Put shortly: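 HEK293 cells stably expressing human DRD2, pre-treated with PDE inhibitor Ro20-1724 (0.1 mM final) and compound 10 min at room temperature, then stimulated with NKH477 (200nM […]) for 30 min. cAMP read by HTRF (665/620 nm).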

Test [18] has the same target. The test can be described thus: Dopamine D2 receptor (DRD2) small molecule antagonists, cell-based qHTS assay (AID 1963595; active = well fitted inhibition curve with a large enough effect in the signal ratio in the repeat runs, with a control signal flat; the % refers to the signal ratio; also: potency is read from the fitted curve at half-maximal effect). In short, it runs like this:
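Antagonist mode in DRD2-HEK293 cells: after compound addition with 0.1 mM Ro20-1724, cells received quinpirole (12 nM) and NKH477 (200 nM) for 30 min at room temperature; HTRF cAMP read after 1 h detection.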

Test [19] addresses Beta-2 adrenergic receptor (Homo sapiens) (UniProt P07550). Briefly: Adrenergic beta2 receptor (ADRB2) small molecule agonists, cell-based qHTS assay (AID 1963593).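 Also: CHO cells stably overexpressing human ADRB2.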 Put shortly:
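CHO cells stably over-expressing ADRB2 were plated overnight at 37C, then dosed with compounds plus a stimulation mix containing 100uM IBMX and 25uM Ro-20-1724 for 0.5hr at room temperature. cAMP was measured by HTRF competition, 1hr.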

Test [20] is described as follows: p53 small molecule agonists, cell-based qHTS assay: qHTS cell viability counter screen (AID 1963581). Also: nearly all actives have a fitted effect of over 45% in size. Put shortly: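 Luminescence from CellTiter-Glo, reflecting ATP content, serves as the cytotoxicity measure; it is taken after the 2 h reporter substrate step in HCT-116 p53RE-bla cells dosed for 16 h at 37 C.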

Muscarinic acetylcholine receptor M1 (Homo sapiens), sequence (P11229 whole entry, looked up): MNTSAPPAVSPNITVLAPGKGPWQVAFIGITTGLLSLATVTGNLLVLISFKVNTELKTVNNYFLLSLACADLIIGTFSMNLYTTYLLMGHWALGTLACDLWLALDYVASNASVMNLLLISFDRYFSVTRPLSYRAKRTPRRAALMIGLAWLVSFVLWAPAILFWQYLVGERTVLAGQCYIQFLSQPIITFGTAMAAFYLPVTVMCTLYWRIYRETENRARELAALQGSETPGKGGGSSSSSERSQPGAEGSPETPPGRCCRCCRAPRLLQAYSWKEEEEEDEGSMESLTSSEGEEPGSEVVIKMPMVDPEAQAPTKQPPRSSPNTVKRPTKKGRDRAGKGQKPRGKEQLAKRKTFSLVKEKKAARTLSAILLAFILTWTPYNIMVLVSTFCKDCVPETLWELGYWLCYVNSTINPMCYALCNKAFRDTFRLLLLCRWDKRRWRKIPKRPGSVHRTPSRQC
D(2) dopamine receptor (Homo sapiens), sequence (P14416 whole entry, looked up): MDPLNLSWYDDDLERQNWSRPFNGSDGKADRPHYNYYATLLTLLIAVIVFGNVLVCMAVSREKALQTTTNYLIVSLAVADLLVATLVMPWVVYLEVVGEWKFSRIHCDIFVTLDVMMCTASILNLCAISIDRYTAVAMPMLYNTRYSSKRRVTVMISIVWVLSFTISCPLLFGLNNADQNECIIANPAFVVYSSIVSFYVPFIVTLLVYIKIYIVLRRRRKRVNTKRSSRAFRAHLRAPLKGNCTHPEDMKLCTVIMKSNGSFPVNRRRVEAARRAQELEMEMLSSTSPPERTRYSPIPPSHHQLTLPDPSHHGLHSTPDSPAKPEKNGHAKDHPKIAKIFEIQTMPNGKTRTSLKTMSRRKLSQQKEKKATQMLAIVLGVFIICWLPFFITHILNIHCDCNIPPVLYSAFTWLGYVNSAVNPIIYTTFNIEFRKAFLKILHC
Gonadotropin-releasing hormone receptor (Homo sapiens), sequence (P30968 whole entry, looked up): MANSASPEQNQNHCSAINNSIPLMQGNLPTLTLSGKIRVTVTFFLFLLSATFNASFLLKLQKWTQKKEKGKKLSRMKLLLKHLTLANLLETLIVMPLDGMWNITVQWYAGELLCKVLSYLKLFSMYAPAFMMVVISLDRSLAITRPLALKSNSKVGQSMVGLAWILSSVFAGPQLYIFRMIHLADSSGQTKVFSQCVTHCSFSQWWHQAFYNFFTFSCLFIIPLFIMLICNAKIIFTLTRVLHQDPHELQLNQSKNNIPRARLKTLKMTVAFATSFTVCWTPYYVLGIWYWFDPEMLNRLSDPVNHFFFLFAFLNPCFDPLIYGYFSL
KiSS-1 receptor (Homo sapiens), sequence (Q969F8 whole entry, looked up): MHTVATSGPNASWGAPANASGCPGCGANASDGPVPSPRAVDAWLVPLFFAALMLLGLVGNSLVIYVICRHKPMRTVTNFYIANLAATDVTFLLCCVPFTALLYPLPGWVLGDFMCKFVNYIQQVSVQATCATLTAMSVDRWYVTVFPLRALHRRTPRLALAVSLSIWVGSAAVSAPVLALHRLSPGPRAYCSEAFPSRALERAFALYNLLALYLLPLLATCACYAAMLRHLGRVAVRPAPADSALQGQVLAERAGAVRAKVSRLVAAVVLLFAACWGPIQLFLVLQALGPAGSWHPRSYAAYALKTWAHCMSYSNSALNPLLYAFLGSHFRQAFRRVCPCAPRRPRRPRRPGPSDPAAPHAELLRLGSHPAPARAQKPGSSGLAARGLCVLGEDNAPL
5-hydroxytryptamine receptor 2A (Homo sapiens), sequence (P28223 whole entry, looked up): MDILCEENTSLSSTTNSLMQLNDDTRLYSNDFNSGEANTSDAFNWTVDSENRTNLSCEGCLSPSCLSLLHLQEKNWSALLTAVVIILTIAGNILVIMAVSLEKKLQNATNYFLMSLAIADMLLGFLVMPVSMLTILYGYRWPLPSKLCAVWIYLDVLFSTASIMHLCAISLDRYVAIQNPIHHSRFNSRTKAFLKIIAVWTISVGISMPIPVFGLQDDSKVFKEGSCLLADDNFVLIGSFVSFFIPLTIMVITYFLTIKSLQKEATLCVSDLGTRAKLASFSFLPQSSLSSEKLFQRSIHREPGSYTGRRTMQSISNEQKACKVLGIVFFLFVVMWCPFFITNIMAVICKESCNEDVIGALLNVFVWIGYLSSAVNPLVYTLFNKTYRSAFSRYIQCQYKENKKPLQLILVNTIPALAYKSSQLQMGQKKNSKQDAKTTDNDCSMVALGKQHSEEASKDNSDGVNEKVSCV
Beta-2 adrenergic receptor (Homo sapiens), sequence (P07550 whole entry, looked up): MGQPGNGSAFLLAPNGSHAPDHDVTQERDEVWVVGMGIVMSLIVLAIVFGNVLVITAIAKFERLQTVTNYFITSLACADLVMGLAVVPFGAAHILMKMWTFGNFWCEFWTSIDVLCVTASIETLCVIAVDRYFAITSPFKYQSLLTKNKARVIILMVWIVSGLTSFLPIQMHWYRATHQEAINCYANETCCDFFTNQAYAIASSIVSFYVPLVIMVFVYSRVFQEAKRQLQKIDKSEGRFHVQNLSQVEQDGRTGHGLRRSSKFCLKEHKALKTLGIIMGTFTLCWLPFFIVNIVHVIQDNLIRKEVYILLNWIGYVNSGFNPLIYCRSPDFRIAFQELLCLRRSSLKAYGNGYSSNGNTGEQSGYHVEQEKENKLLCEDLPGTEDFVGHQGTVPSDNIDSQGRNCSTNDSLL

As to `C/C=C/CO`, the Potency result in test [1], in test [2], in [3], in test [4], in test [5] and in test [6] was “inactive” in each case. For the same compound, the Potency result in [7], in test [8], in test [9], in test [10], in test [11] and in [12] was “inactive” in each case. The Potency result in [13], in [14], in test [15], in [16], in test [17] and in [18] was “inactive” each time.

For the compound `CC1=CC[C@H](CC=O)C1(C)C`, the Potency entry in test [1], in test [2], in test [3], in test [4], in test [5] and in [6] was “inactive” throughout. Further, the Potency result in [7], in [9], in test [10], in test [11], in test [12] and in [13] was “inactive” in each case. In addition, the Potency result in test [14], in test [15], in test [16], in test [19] and in [17] was “inactive” in each case.

For `NS(=O)(=O)c1ccccc1Cl`, the Potency entry in test [1], in test [2], in [3], in test [4], in test [5] and in test [6] was “inactive” throughout. The Potency result in [7], in test [8], in test [20], in [9], in [11] and in test [12] was “inactive” each time. The Potency entry in test [13], in test [14], in test [15], in [16], in test [19] and in test [17] was “inactive” throughout. The Potency result in test [18] was “inactive”.

On to `CCN(CC)c1ccc2c(C)cc(=O)oc2c1`, for which the Potency result in test [1], in test [2], in test [3], in test [4], in test [5] and in [7] was “inactive” each time. Further, the Potency result in test [8], in [20], in test [10], in [11], in test [12] and in test [13] was “inactive” each time. Further, the Potency entry in test [16], in test [19] and in [18] was “inactive” each time. Further, the Potency in test [9] was 25.9 µM (active) and 32.4 µM (active).

On to `CC(=O)NCc1c(I)c(NC(C)=O)c(I)c(C(=O)O)c1I`, for which the Potency entry in test [1], in test [2], in test [3], in test [4], in [5] and in [6] was “inactive” each time. In addition, the Potency entry in test [7], in [8], in [20], in test [9], in [10] and in [12] was “inactive” throughout. Further, the Potency result in test [13], in test [15], in [16], in test [19], in test [17] and in test [18] was “inactive” throughout.

Turning to `C=CC(C)CCC=C(C)C` (centres undefined), the Potency result in [1], in test [2], in test [3], in test [4], in test [5] and in test [6] was “inactive” each time. Further, the Potency result in [7], in test [20], in [9], in [10], in test [11] and in test [12] was “inactive” throughout. In addition, the Potency entry in test [13], in test [14], in test [15], in test [16], in test [19] and in test [17] was “inactive” in each case. Besides, the Potency entry in test [18] is “inactive”.

`CC(C)(C)C(=O)OCOP(=O)(COCCn1cnc2c(N)ncnc21)OCOC(=O)C(C)(C)C`: the Potency entry in test [1], in [2], in [3], in test [4], in test [5] and in test [6] was “inactive” throughout. For the same compound, the Potency result in [8], in test [20], in [10], in test [12], in test [13] and in test [14] was “inactive” in each case. The Potency entry in test [15], in test [16] and in [17] was “inactive” in each case. Further, the Potency in test [9] was 7.93 µM (active); in test [18] it was 13.3 µM (active).
